From ChEMBL document CHEMBL3988442, “University of Dundee, Small-Polar-MMV Screening Library” (2021)
For some assays here: Entries with a potency or affinity are not part of this list.

Experiments:
Set-up in all cases: scale not given: direction of the effect not stated beside the values
[1] = target: Protein translocase subunit SecA (Escherichia coli (strain K12)) (UniProt P10408); test: Assay to Identify E. coli SecA ATPase Inhibitors; type: functional; conditions: 30 µM
[2] = target: T1, Ubiquitin-activating enzyme e1, putative (Leishmania donovani (strain BPK282A1)) (UniProt E9BSI1); test: Leishmania donovani Ubiquitin Activating Enzyme (LdE1); type: functional; conditions: 30 µM
T1 sequence (whole entry): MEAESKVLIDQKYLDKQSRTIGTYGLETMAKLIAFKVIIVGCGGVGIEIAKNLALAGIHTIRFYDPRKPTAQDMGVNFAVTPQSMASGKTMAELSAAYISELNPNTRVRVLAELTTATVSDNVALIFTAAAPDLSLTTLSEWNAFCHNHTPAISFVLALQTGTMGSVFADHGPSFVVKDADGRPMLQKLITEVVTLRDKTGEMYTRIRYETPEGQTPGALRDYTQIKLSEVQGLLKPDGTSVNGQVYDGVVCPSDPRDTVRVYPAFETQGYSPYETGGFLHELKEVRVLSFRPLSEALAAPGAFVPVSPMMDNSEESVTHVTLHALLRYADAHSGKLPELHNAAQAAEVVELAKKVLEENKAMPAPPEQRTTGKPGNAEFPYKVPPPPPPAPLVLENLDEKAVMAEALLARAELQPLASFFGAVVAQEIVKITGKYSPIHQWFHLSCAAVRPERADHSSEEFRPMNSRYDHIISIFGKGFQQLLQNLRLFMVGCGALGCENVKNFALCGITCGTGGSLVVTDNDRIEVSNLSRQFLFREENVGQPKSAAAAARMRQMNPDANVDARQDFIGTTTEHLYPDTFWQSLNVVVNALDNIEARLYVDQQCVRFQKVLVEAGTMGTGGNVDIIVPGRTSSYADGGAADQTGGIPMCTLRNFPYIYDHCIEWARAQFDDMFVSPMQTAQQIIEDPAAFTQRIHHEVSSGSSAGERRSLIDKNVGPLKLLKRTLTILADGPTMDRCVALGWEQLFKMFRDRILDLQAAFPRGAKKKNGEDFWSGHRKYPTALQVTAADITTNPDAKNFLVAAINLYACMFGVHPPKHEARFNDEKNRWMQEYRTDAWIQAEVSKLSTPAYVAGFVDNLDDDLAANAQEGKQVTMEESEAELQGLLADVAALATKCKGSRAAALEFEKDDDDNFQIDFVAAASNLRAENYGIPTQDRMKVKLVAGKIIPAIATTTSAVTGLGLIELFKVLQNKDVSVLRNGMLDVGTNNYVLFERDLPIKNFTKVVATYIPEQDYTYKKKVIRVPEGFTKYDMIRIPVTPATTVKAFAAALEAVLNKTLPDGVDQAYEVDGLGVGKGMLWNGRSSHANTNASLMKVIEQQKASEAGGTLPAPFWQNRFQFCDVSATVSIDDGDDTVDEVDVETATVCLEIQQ

[3] = target: Sialic acid-binding Ig-like lectin 9 (Homo sapiens) (UniProt Q9Y336); test: Hs-Siglec9 ALPHAscreen SOP 20170721; conditions: 10 µM
Sequence of Sialic acid-binding Ig-like lectin 9 (Homo sapiens) (Q9Y336 whole entry): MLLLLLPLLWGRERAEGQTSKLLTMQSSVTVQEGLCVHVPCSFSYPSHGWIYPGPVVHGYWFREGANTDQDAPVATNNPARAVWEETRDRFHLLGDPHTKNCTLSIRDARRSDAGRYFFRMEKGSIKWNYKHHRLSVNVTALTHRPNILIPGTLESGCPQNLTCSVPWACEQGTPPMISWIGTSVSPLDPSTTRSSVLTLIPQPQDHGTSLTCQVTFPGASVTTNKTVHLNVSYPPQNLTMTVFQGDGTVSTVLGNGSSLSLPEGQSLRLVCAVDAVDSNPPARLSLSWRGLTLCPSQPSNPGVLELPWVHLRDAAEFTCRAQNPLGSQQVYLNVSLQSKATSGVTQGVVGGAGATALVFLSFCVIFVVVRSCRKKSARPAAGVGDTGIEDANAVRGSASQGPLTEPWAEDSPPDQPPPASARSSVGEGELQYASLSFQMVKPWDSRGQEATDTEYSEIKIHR

Trypanosoma cruzi = test: Trypanosoma cruzi phosphomannomutase and mannose-1-phosphate guanylyltransferase assay; type: functional; conditions: 10 µM
[4] = target: T2, Arginase-2, mitochondrial (Homo sapiens) (UniProt P78540); test: in vitro enzyme assay to detect the production of urea directly proportional to the activity of Arginase II; type: functional; conditions: 33.3 µM; further: in the data most compounds retested in dose-response had high values
T2 sequence (whole entry): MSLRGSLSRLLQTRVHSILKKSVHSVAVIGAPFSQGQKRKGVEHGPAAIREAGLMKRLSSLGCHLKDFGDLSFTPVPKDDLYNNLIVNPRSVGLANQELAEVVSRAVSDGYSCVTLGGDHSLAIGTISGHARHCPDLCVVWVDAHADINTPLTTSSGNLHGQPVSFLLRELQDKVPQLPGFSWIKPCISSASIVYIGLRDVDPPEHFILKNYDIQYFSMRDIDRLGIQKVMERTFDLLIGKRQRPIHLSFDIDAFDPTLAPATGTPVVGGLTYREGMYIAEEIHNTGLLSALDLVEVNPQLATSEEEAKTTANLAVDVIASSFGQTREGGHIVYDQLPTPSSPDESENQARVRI

[5] = target: T3, Proteasome subunit beta (Trypanosoma cruzi) (UniProt O96673); test: Trypanosoma cruzi proteasome chymotrypsin-like activity (TcProtChymo) assay.; further: in the data most compounds retested in dose-response had high values; type: functional; conditions: 9.37 µM
T3 sequence (whole entry): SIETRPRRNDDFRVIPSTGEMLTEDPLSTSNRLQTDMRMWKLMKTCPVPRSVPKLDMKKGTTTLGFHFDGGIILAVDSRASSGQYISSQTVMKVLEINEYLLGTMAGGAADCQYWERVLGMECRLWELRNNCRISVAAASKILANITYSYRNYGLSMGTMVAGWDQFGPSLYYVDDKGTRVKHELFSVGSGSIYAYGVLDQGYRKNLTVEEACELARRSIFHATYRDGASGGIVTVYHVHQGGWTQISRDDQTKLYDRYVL

Homo sapiens = species: Homo sapiens; test: To identify inhibition of the IFN signalling (Jak-Stat) pathway via expression of an eGFP reporter gene under the control of an IFN-stimulated response element (ISRE) containing MxA promoter.; type: functional; conditions: 30 µM
[6] = target: T4, Tyrosyl-tRNA synthetase, putative (Trypanosoma cruzi (strain CL Brener)) (UniProt Q4DSP6); test: Trypanosoma cruzi tyrosyl tRNA synthetase (TcYRS) _High Tyrosine SOP; type: functional; conditions: 30 µM; further: in the data most compounds retested in dose-response had high values
T4 sequence (whole entry): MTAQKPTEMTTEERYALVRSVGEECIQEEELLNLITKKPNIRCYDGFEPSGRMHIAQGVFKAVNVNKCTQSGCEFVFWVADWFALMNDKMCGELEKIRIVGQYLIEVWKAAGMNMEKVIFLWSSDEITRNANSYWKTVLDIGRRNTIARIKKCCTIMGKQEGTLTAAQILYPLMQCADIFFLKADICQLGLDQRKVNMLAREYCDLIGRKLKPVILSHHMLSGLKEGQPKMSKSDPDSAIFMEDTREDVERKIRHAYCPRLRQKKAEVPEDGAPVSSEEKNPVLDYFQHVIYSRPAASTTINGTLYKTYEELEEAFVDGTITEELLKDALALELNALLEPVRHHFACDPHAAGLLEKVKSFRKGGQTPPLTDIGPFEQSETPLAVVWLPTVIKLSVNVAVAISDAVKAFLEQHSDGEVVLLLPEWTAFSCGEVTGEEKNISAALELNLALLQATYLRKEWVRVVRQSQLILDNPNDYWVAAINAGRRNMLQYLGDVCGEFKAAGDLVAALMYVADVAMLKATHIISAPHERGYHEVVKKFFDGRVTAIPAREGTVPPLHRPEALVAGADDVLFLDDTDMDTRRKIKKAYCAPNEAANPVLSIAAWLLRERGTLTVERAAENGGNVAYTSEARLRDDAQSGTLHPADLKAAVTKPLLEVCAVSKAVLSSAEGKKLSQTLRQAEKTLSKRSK

[7] = target: T4, Tyrosyl-tRNA synthetase, putative (Trypanosoma cruzi (strain CL Brener)); test: Trypanosoma cruzi tyrosyl tRNA synthetase (TcYRS) SOP; type: functional; conditions: 30 µM
[8] = target: Chromo domain-containing protein 1 (Saccharomyces cerevisiae (strain ATCC 204508 / S288c) (Baker's yeast)) (UniProt P32657); test: ScCHD-1 Enzyme Inhibition Assay; type: functional; conditions: 30 µM; further: in the data most compounds retested in dose-response had high values
Sequence of Chromo domain-containing protein 1 (Saccharomyces cerevisiae (strain ATCC 204508 / S288c) (Baker's yeast)) (P32657 whole entry, the tested form may be a part): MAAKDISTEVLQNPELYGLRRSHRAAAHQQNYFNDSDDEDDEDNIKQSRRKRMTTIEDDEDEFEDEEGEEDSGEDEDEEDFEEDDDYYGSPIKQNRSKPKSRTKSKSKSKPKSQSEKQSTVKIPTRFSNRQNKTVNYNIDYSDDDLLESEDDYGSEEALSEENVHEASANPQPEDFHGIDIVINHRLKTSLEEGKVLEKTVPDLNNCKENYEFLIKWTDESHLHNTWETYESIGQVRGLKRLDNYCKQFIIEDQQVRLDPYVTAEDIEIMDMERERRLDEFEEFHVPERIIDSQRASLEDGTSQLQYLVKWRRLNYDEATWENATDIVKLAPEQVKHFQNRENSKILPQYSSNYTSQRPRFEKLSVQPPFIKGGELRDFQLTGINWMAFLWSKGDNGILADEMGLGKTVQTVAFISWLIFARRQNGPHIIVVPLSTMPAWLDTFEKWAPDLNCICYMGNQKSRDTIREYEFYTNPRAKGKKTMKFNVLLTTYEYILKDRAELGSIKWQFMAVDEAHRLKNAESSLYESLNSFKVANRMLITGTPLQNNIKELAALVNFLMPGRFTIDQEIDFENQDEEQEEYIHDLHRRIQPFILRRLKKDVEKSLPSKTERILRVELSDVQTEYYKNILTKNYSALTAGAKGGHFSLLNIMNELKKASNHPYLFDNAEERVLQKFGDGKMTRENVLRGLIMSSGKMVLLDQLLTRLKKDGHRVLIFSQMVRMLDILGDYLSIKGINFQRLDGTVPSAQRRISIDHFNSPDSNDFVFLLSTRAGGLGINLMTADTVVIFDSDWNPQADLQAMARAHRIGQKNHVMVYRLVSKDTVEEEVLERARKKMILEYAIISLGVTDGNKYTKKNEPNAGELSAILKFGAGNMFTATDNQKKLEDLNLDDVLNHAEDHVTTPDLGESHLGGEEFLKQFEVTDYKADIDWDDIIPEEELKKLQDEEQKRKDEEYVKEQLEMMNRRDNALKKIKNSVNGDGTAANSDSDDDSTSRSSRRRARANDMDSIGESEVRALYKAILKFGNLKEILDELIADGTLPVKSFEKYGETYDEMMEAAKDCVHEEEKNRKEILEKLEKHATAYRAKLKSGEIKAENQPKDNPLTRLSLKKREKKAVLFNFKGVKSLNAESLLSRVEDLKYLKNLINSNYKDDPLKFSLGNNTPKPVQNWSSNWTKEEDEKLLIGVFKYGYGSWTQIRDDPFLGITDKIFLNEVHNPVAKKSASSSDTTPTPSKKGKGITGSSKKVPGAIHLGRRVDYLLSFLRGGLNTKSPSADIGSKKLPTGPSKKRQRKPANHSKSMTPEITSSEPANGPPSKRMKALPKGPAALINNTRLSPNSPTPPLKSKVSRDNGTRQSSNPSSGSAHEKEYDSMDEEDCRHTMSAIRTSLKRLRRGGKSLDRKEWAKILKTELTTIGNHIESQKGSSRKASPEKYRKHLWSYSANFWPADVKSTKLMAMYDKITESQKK

Sequence of Protein translocase subunit SecA (Escherichia coli (strain K12)) (P10408 whole entry): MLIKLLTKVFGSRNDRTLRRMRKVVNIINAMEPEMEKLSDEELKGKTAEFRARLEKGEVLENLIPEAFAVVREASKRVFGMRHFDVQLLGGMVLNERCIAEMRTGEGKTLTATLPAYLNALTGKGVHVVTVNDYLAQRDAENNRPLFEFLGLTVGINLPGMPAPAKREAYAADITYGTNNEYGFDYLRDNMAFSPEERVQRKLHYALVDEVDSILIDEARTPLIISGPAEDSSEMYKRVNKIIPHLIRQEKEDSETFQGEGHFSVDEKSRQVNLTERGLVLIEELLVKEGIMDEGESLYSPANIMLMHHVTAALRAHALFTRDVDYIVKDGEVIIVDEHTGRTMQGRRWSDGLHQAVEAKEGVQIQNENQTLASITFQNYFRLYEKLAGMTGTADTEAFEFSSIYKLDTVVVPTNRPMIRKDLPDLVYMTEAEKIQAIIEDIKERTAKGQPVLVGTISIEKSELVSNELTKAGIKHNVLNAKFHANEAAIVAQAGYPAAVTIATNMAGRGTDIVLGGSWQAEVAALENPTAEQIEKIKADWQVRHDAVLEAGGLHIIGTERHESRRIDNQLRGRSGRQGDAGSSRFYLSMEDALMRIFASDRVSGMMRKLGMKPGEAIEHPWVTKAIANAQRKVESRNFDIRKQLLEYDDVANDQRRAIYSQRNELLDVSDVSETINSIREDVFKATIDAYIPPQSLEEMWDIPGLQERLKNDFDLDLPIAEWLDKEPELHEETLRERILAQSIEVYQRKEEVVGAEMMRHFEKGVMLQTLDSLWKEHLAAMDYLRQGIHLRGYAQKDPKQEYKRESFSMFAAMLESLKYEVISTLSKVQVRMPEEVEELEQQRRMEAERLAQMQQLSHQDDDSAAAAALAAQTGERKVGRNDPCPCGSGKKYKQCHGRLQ

Row | SMILES | Percent Effect [1] | Percent Effect [2] | Percent Effect [3] | Percent Effect (Trypanosoma cruzi) | Percent Effect [4] | Percent Effect [5] | Percent Effect (Homo sapiens) | Percent Effect [6] | Percent Effect [7] | Percent Effect [8]
1 | NC(=O)c1ccc(S(=O)(=O)NC(=O)COc2ccc3c(c2)CCC3)cc1 | -4.96% | 7.69% | -3.01% | 8.54% | 0.82% | 4.01% | 4.26% | 3.35% | 10.8% | 6.22%
2 | COc1ccccc1OCC(=O)NS(=O)(=O)c1ccc(Br)s1 | -3.35% | 5.2% | 18.6% | -2.61% | 2.66% | 6.14% | 1.82% | -1.96% | 7.06% | -3.46%
3 | CN1CCN(C[C@@H]2CN(C(=O)c3ccccc3C#N)C[C@@H]2CO)CC1 | -3.4% | 10.8% | 10.3% | 7.86% | 0.35% | 3.42% | 7.14% | 4.79% | 9.76% | 0.408%
4 | Cc1ccc(C(=O)N2CCC3(CC2)COC(COc2ccccn2)C3)o1 (stereo not given) | -7% | 19.5% | 6.32% | 2.24% | -2.83% | 7.33% | -10.8% | 5.79% | 12.8% | 18.6%
5 | Cc1cc(C)c(OCC(=O)NS(=O)(=O)c2c(C)noc2C)c(C)c1 | -3.67% | -2.56% | -14.2% | 5.54% | 1.23% | 1.11% | 7.01% | 1.44% | 10.8% | 1.12%
6 | O=C(CCCOc1ccccc1Cl)N1CCCC(n2cncn2)C1 (stereo not given) | -2.02% | 5.13% | -18.2% | 6.1% | -13.9% | -5.03% | -5.2% | 1.44% | 6.02% | 0.499%
7 | Cc1nnc2n1CCN(C(C(=O)NC1CC1)c1ccccc1)C2 (stereo not given) | -3.46% | 2.56% | 6.36% | 3.47% | 3.69% | 5.72% | 8.81% | 3.35% | 13.2% | -2.99%
8 | O=C(CSC1CCc2ccccc2NC1=O)NCCO (stereo not given) | -0.348% | 13.5% | 0.884% | 1.84% | -3.15% | 15.6% | 25.1% | 5.85% | 14.6% | -1.22%
9 | Cc1cnn(CC2CCCCN2CCCS(N)(=O)=O)c1 (stereo not given) | -1.01% | 21.3% | -1.72% | -2.01% | 3.55% | 11.3% | 8.53% | 5.79% | -2.56% | -12.4%
10 | COc1ccc(CN2CCN(C(C)c3nc(C4CC4)no3)CC2)cc1 (stereo not given) | -1.5% | 12.8% | 2.49% | 3.29% | -9.43% | 7.76% | 26.9% | 3.35% | 10.8% | -7.9%
11 | CC(C)c1cc(CNC(=O)N2CCC(Cc3cnn(C)c3)C2)on1 (stereo not given) | -5.49% | 10.3% | -6.83% | 5.92% | -1.23% | 4.69% | 4.85% | 1.44% | 8.43% | -5.54%
12 | CC(C)c1nnc2n1CCN(C(=O)c1cccc(C(F)(F)F)c1)C2 | -5.89% | 18.7% | 10% | 2.81% | 1.33% | 6.19% | 7.24% | 6.84% | 15.4% | -7.15%
13 | CN(c1ccncn1)C1CC2(CCN(C(=O)c3ccsc3)C2)C1 (stereo not given) | -2.12% | 22.7% | 0.226% | 3.55% | -4.42% | 17.2% | 11.8% | 0% | 17.5% | -21.9%
14 | Cc1cc(C(=O)O)cc(S(=O)(=O)Nc2ccc3c(c2)OCO3)c1C | -0.174% | 2.56% | -9.72% | 2.91% | 3.69% | 19.7% | -15.4% | -4.31% | 10.8% | -3.33%
15 | O=C(NCCn1nc2ccccn2c1=O)c1cccc2[nH]ncc12 | -1.51% | 20.5% | -7.98% | 6.29% | -3.69% | 21.9% | 13.6% | 4.31% | 22.9% | -8.5%
16 | Cc1n[nH]c(=O)c2c(NC(=O)CN3CCCC(C(F)(F)F)C3)oc(C)c12 (stereo not given) | 2.19% | 23.1% | -19.8% | 1.41% | 0% | 17.7% | -1.71% | 3.35% | 22.9% | -4.61%
17 | Cn1ccc(C(=O)NCc2ccc(N3CCCC3)nc2)cc1=O | -3.18% | 8% | 10.6% | 1% | 0% | 5.85% | 21.7% | 3.68% | 5.13% | -7.64%
18 | CCOc1ccccc1C(=O)N1CCCC1c1ncc2c(n1)CCNC2 (stereo not given) | -5.15% | 4% | -1.2% | -5.72% | -4.42% | 7.06% | 10.5% | -6.35% | -2.5% | -31.8%
19 | Cn1cnnc1C1CCCN(C(=O)c2cc(Cl)c3c(c2)OCO3)C1 (stereo not given) | -2.96% | 5.33% | 2.45% | -5.02% | 2.22% | 8.57% | 4.91% | 0.526% | 10.3% | -5.32%
20 | Cc1cc(CN(C)C(=O)c2ccc(Cl)c(S(C)(=O)=O)c2)no1 | -9.03% | 13.3% | 7.77% | 3.81% | -4.88% | 9.41% | 6.05% | 1.58% | 10.3% | -11.5%
21 | Cc1cncc(C(=O)N2Cc3ccccc3C3(CCN(C)CC3)C2)c1 | 0.817% | 1.3% | -5.76% | -4.38% | 4.05% | 3.09% | -17% | -2.63% | -15.4% | -3.41%
22 | O=C1CC(c2ccsc2)c2sc(C(=O)O)c(-c3ccccc3)c2N1 (stereo not given) | -4.21% | 8.11% | 8.19% | 5.92% | 21.3% | 21.9% | 11.7% | 4.79% | 12.2% | 33.2%
23 | COC(=O)Cn1c(=O)nc2n1C(=O)N(c1ccc(Cl)cc1)C2 | -4.67% | 2.7% | 8.46% | -8.83% | -2.45% | 10.4% | -2.27% | 0.532% | 2.44% | -2.66%
